Results filed as inconclusive are left out. Values without a mark were called inactive. Activity calls are given as the source filed them. The call rests on the fitted dose curve; in most records, active means well fitted inhibition curve with a large enough effect; inconclusive means small, poorly fitted or top-dose-only effect, or effect the other way; inactive means no such curve, though single readings can be large or run the other way.

20 compounds from PubChem BioAssay AID489039 (National Center for Advancing Translational Sciences (NCATS), 2010) can be followed below.

In the test the target is Nuclear receptor ROR-alpha (Homo sapiens) (UniProt P35398). The experiment in a line: ROR alpha selectivity assay for inhibitors of ROR gamma transcriptional activity. The conditions noted are these: Drosophila S2 Gal4-RORalpha UAS-luciferase, 20 h; series mostly up to 92.2 µM; activity change, negative = inhibition: at the top concentration. The source says:
NIH Molecular Libraries Probe Production Network [MLPCN] NIH Chemical Genomics Center [NCGC] MLPCN Grant: R03 DA026211-01 Assay Provider: Dan Littman, New York University Assay Overview: The retinoic acid-related orphan receptor (ROR) gamma is a transcription factor that has a central role in the differentiation of Th17 cells, a subset of T helper cells that secrete the inflammatory cytokines IL-17A, IL-17F, and IL-22. Th17 cells have been implicated in graft versus host disease, autoimmune disease and asthma. RORgamma is induced in naive T helper cells in the presence of TGF-beta combined with IL-6, IL-21, or IL-23, and thereafter directs the expression of the Th17 lineage cytokines. To identify nonselective inhibitors, a Drosophila Schneider cell line was stably transfected with two vectors: a gene expressing a fusion of the Gal4 DNA binding domain and the transactivation domain of the ROR alpha, under the control of the metallothionine promoter and a Photinus luciferase reporter regulated by the Gal4 binding site enhancer, UAS. […] Small molecule inhibitors that inhibit RORgamma and RORalpha, or components common to both, will be active in both assays and thus scored as nonselective.
Assay Protocol Summary: For screening, 600 cells in 4 uL/well were dispensed into white solid 1536-well plates (Grenier) using a solenoid-based dispenser. Following transfer of 23 nL compound or DMSO vehicle by a pin tool, the plates were incubated 1 hr at ambient temperature, and 1 uL/well copper sulfate (700 uM final concentration) was added. The plates were centrifuged 15 s at 1000 RPM and incubated 20 hr at ambient temperature. After addition of 1.5 uL Photinus luciferase detection reagent, the plates were incubated 10 min at ambient temperature and then read by an ViewLux (Perkin Elmer) to detect luminescence.
In the case of `COc1ccc2nc(NNC(=O)COc3ccccc3)sc2c1`, the Potency was 6.45 µM (active).
For the compound `CC1CCCN(C(=O)CC(c2ccc3c(c2)OCO3)c2ccc(O)cc2O)C1` (stereo not given), the “activity change, negative = inhibition” value is 13.4%.
With `COc1cc(O)c(C(CC(=O)NC2CCC(C)CC2)c2ccc3c(c2)OCO3)c(OC)c1` (stereo not given), the “activity change, negative = inhibition” value was -1.92%.
Regarding `COc1cc(O)c(C(CC(=O)NC2CCCc3ccccc32)c2ccc3c(c2)OCO3)c(OC)c1` (stereo not given), the “activity change, negative = inhibition” value is -3.21%.
In the case of `CCOc1ncccc1C(=O)OCC(=O)Nc1ccc(-c2nc3ccc(C)cc3s2)cc1`, the Potency was 7.24 µM (active).
Turning to `COc1cc(OC)c(C(CC(=O)N2CCCC(C)C2)c2ccc3c(c2)OCO3)c(OCc2ccccc2)c1` (stereo not given), the Potency is 20.4 µM (active).
`CCOC(=O)C1CCN(CC(=O)Nc2cc(C)nn2-c2nc3ccccc3s2)CC1`: the Potency is 20.4 µM (active).
Regarding `O=C(/C=C/c1ccc(S(=O)(=O)N2CCOCC2)cc1)NC(=S)Nc1ccc(N2CCOCC2)cc1`, the Potency is 14.4 µM (active).
Consider `O=C(CCCOc1ccccc1)Nc1nc2ccccc2[nH]1`, for which the Potency is 14.4 µM (active).
For the compound `COc1cc(O)c(C(CC(=O)N2CCCC(C)C2)c2ccc3ccccc3c2)c(OC)c1` (stereo not given), the “activity change, negative = inhibition” value was -28%.
As for `C[C@@H]1[C@H](C)CC[C@]2(C(=O)O)CC[C@]3(C)C(=CC[C@@H]4[C@@]5(C)CC[C@H](O)C(C)(C)[C@H]5CC[C@]43C)[C@@H]12`, the Potency was 18.2 µM (active).
As to `COCC1CCCN(C(=O)CC(c2ccc3c(c2)OCO3)c2c(O)cc(OC)cc2OC)C1` (stereo not given), the “activity change, negative = inhibition” value is -3.63%.
As to `COc1cc(O)c(C(CC(=O)NCC2CCCCC2)c2ccc3c(c2)OCO3)c(OC)c1` (stereo not given), the “activity change, negative = inhibition” value is -20.1%.
Still for that read-out and setting: the same measure for `COc1cc(O)c(C(CC(=O)N2CCCCC2)c2ccc3c(c2)OCO3)c(OC)c1` (stereo not given): 5.12%.
For `CC(C)(C)c1ccc([S+](=O)([O-])Nc2ccccc2C(O)(C(F)(F)F)C(F)(F)F)cc1`, the Potency is 18.2 µM (active).
As for `COc1cc(O)c(C(CC(=O)N2CCCC2)c2ccc3c(c2)OCO3)c(OC)c1` (stereo not given), the “activity change, negative = inhibition” value is -18.2%.
For the compound `Cc1cc(C)c2sc(NC(=O)c3ccc(N4C(=O)CCC4=O)cc3)nc2c1`, the Potency was 0.407 µM (active).
In the case of `COc1cc(O)c(C(CC(=O)N2CCCC(COc3ccc(F)cc3)C2)c2ccc3c(c2)OCO3)c(OC)c1` (stereo not given), the “activity change, negative = inhibition” value was 16.6%.
In the case of `Cc1cc(C)n(-c2nc(SCC(=O)O)c3c4c(sc3n2)CCCC4)n1`, the Potency is 18.2 µM (active).
Still for that read-out and setting: the same measure for `COc1cc(O)c(C(CC(=O)N2CCCC(C)C2)c2ccc(C(C)C)cc2)c(OC)c1` (stereo not given): 36.3 µM (active).
